Measurements taken from paper PMC5540273 (PLoS ONE, 2017).
Values joined by “and” are separate entries in the source; they are usually repeats but may differ in a detail not shown here. Equal entries are not always repeated. Where two headings read alike, the source gives them in different places.

Legend:
Conditions in all cases: concentration: 1 μM, replicates: in singlicate, n = 1
p38-beta = test system: T1, p38-beta
T1 construct: gene MAPK11

p38-delta = test system: p38-delta
p38-gamma = test system: T2, p38-gamma
T2 construct: gene MAPK12
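Also: KINOMEscan kinase panel screen.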

SMILES	%Inh (p38-beta)	%Inh (p38-delta)	%Inh (p38-gamma)	%Inh (p38-beta; 1 µM)	%Inh (p38-delta; 1 µM)	%Inh (p38-gamma; 1 µM)
CCn1c(-c2ccncc2)nc2cnccc21 [SB-735216]	11%	4%	20%			
NC(=O)c1sc(-n2cnc3ccccc32)cc1OCc1ccccc1F [GSK1024306]	1%	0%	0%			
Cc1ccc(C)c(NC(=O)NCCNc2ccnc(Nc3ccc(F)cc3)n2)c1 [GSK1379878]	0%	45%	0%			
Cc1ccc(NC(=O)c2cccc(C#N)c2)cc1-c1ccc(C(=O)Nc2ccncc2)cc1 [GSK1398463]	9%	48%	26%			
N#Cc1ccc(Oc2ccc(Nc3ncnc4cc[nH]c34)cc2Cl)cc1	14%	3%	10%			
Cl.Fc1ccccc1COc1ccc(Nc2ncnc3ccc(-c4nnc(C(F)(F)F)o4)cc23)cc1Cl [GW424170]	0%	29%	17%			
Nc1nc(-c2ccccn2)c(-c2ccnc3ccccc23)s1 [GW548057]	0%	29%	0%			
O=C(c1ccc(-c2cc(-c3c[nH]nc3-c3ccccn3)ccn2)cc1)N1CCCC1 [GW792479]	20%	0%	66%			
Cn1ccc2ncnc(Oc3ccc(NC(=O)Nc4cccnc4)c(Cl)c3)c21	0%	0%	21%			
Cn1ccc2ncnc(Nc3ccc(Oc4cccc(Cl)c4)c(Cl)c3)c21	22%	40%	8%			
Cl.c1ccc(Cn2ccc3cc(Nc4ncnc5ccccc45)ccc32)cc1 [GW275568]	0%	30%	8%			
Cl.Cn1ccc(-c2cccc(Nc3ccnc4cc(-c5nccs5)ccc34)c2)n1 [GW525701]	0%	23%	14%			
FC(F)(F)c1cc(Nc2nccc(-c3c(-c4ccc(Cl)cc4)nn4ncccc34)n2)ccc1Cl [GW829351]	0%	0%	0%			
CN1CCC(n2cnc(-c3ccc(F)cc3)c2-c2ccnc(NC3CCNCC3)n2)CC1 [SB-229482]	23%	38%	38%			
CSc1nn2c(=O)cc(N3CCOCC3)nc2n1Cc1cccc(Cl)c1Cl [GSK2347225]	0%	59%	16%			
Fc1cccc(COc2ccc(Nc3ncnc4nn5ccccc5c34)cc2Cl)c1 [GW689066]	0%	25%	0%			
OCCOCCn1ccc2ncnc(Nc3ccc(Oc4cccc(Cl)c4)c(Cl)c3)c21	0%	0%	0%			
O=C(Nc1n[nH]c2nc(-c3ccco3)c(Br)cc12)c1ccc(CN2CCCC2)cc1.O=C(O)[C@H](O)[C@@H](O)C(=O)O [SB-742352]	0%	0%	10%			
Cl.O=S(=O)(c1cccc(F)c1)c1ccc(Nc2ncnc3cc(Br)sc23)cc1Cl [GSK306886]	0%	26%	8%			
COC(=O)c1c(-c2ccccc2)c2cc(Cl)ccc2c(=O)n1Cc1ccc(S(C)(=O)=O)cc1	0%	21%	23%			
COc1ccc(NC(=O)Nc2ccc(C)c(-c3ccc(C(=O)Nc4ccncc4)cc3)c2)cc1 [GSK1398475]	0%	37%	0%			
FC(F)(F)c1ccc(-c2cc(-c3c[nH]nc3-c3ccccn3)ccn2)cc1 [GW599550]	0%	50%	16%			
Nc1nc(-c2ccc3c(N)n[nH]c3c2)cc(N2CCC[C@@H](C(=O)Nc3ccccc3)C2)n1.O=C(O)C(F)(F)F.O=C(O)C(F)(F)F [GSK2288359]	0%	18%	27%			
COc1ccc(-c2nc3n(c2-c2ccncc2)CCC3)cc1 [SKF-104493]				33% and 40%	5% and 43%	21% and 8%
Nc1nc(-c2cccnc2)c(-c2ccnc3ccccc23)s1 [GW684083]	0%	27%	0%			
O=C(Nc1ccccc1F)NC1CCN(c2ccnc(Nc3ccc(F)cc3)n2)C1 (stereo not drawn) [GSK1379722]	0%	38%	0%			
O=C(CCO)NCCn1ccc2ncnc(Nc3ccc(Oc4cccc(C(F)(F)F)c4)c(Cl)c3)c21	0%	10%	5%			
O=C(Nc1ccccc1)Nc1ccc(Oc2ccc3nccn3n2)cc1	0%	2%	30%			
CCC(CC)(CC)n1cnc2c(N)ncnc21 [SKF-97620]	8%	0%	1%			
COc1cc2ncnc(Nc3ccc(OCc4ccccc4Br)c(Cl)c3)c2cc1OC.Cl [GI261590]	0%	54%	0%			
